Measured values taken from PubChem BioAssay AID431 (Sanford-Burnham Center for Chemical Genomics, 2006).
Out of some 63,000 compounds screened, about 1,100 (1.7%) were called active.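 Rule for the calls: active = compounds whose percent cytotoxicity in the single-dose primary screen, scaled between solvent and toxic-drug controls, exceeds 50; inactive = the rest.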 What follows is part of a selection rich in actives, with near analogues and random picks from the rest. Entries with a potency or affinity are not part of this list.

Experiment: cytotoxicity in KRAS-transformed pancreatic duct cells, primary screen, cell-based, fluorescence, HTS (AID 431);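 note: 0% = DMSO solvent wells and 100% = doxorubicin-treated wells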
Conditions: HPDE-C7K KRASV12 cells, Alamar Blue viability, 48 h; at 10 µM; active compounds read high

Row | Compound | cytotoxicity
1 | CCCNc1cc(=O)n(C)c(=O)n1C | 9.9% (inactive)
2 | Nc1nonc1C(=O)NCCNC(=O)c1ccccc1F | 2.3% (inactive)
3 | Cc1onc(-c2ccccc2Cl)c1C(=O)Oc1cc(N)n(S(=O)(=O)c2ccc(F)cc2)n1 | 36.8% (inactive)
4 | NS(=O)(=O)c1ccc(S(=O)(=O)NCCc2ccccc2)cc1 | -1.8% (inactive)
5 | C#CC(C)(C)NC(=O)c1ccccc1OC | -11.3% (inactive)
6 | CC(C)CNC(=O)c1c(N)n(/N=C/c2ccccn2)c2nc3ccccc3nc12 | 1.7% (inactive)
7 | Cc1ccc2[nH]c3c(c2c1)CCC3=O | -12.2% (inactive)
8 | COc1cc2c(=O)n(Cc3ccccc3)c(=O)n(CC(=O)NCc3ccco3)c2cc1OC | 5.4% (inactive)
9 | CC1CCc2nc(NC(=O)CN3CCN(c4ccccc4)CC3)sc2C1 (stereo unspecified) | -5.6% (inactive)
10 | Cc1cccc2cc(C#N)c(SCC(=O)N3CCC(C)CC3)nc12 | 2.7% (inactive)
11 | Cn1c(Cl)cnc1C1CC(=O)c2cc(Cl)ccc2O1 (stereo unspecified) | 67.1% (active)
12 | COc1cc(S(=O)(=O)N2CCN3CCCC3C2)ccc1-n1cnnn1 (stereo unspecified) | 6.5% (inactive)
13 | Cc1ccc2nc(-c3cccc(NC(=O)c4ccco4)c3)[nH]c2c1 | 65.5% (active)
14 | Nc1ncn(C(=O)c2ccco2)n1 | 4.4% (inactive)
15 | CCC(NC(=O)OC(C)(C)C)C(=O)Oc1ccc2c3c(c(=O)oc2c1)CCC3 (stereo unspecified) | -7.2% (inactive)
16 | O=C(CN1CCCC1)N1c2ccccc2Sc2ccccc21 | -4.5% (inactive)
17 | CC1(C)Cc2c(sc3c2c(=N)n(Cc2ccco2)c(=O)n3CC(=O)Nc2ccc(Cl)cc2)CO1 | 52.6% (active)
18 | O=C(Nc1nccs1)c1cc2sccc2n1Cc1ccc(F)cc1 | -3.4% (inactive)
19 | Nc1ccc(-c2nc3ccccc3[nH]2)cc1 | -4.1% (inactive)
20 | COc1ccc(-c2[nH]c(-c3ccc(F)cc3)nc2SCC(=O)NCc2ccco2)cc1OC | 6.3% (inactive)
21 | C=CCn1cnc2c(c1=O)c1nc3ccccc3nc1n2/N=C/c1cccc(OC)c1 | 55.1% (active)

Row | Compound | cytotoxicity
22 | CCOc1ccccc1Nc1nnc(SCc2ccc(C(=O)OC)o2)s1 | 57.3% (active)
23 | CN1CCN(S(=O)(=O)c2ccc(NC(=O)Nc3cccc(Cl)c3)cc2)CC1 | 53% (active)
24 | CCOC(=O)c1sc2nc(CSc3nc4ccccc4n3CC)[nH]c(=O)c2c1C | -11.3% (inactive)
25 | CN1CCN(c2ncnc3c2sc2nc(N4CCCC4)c4c(c23)CC(C)(C)OC4)CC1 | -9.3% (inactive)
26 | Cc1nc2sc(C(c3ccccc3)N3CCN(CCO)CC3)c(O)n2n1 (stereo unspecified) | -1.5% (inactive)
27 | Cc1ccc2nsnc2c1S(=O)(=O)N1CCN(C(=O)C2CCCO2)CC1 (stereo unspecified) | -15.6% (inactive)
28 | Cc1cccc2cc(CN(CC3CCCO3)C(=O)c3ccncc3)c(=O)[nH]c12 (stereo unspecified) | 7.7% (inactive)
29 | COc1cc2c(cc1OC)C(c1cc(OC)c(OC)c(OC)c1)NCC2 (stereo unspecified) | 7.4% (inactive)
30 | CC1(C)Cc2ccccc2-c2nc(NCCCO)n(-c3ccccc3)c(=O)c21 | 12.6% (inactive)
31 | COc1ccc(C(=O)CSc2nnc(-c3ccoc3C)n2CC2CCCO2)cc1 (stereo unspecified) | -33% (inactive)
32 | C=CCn1c(SCc2ccccc2C#N)nnc1-c1cc(Br)ccc1O | 13.1% (inactive)
33 | C=CCOn1c(=O)c(=O)n(OCc2ccccc2)c2ccccc21 | -23.8% (inactive)
34 | CSCc1nnc(NC(=O)c2ccc(S(=O)(=O)N(CC(C)C)CC(C)C)cc2)o1 | 57.2% (active)
35 | O=C(Cc1cccs1)NCc1ccc2c(c1)OCO2 | -5.9% (inactive)
36 | CCc1nnc(NC(=O)c2cccc(OC)c2)s1 | 9.1% (inactive)
37 | CCc1ccc(-c2cn3nc(C)c(C)nc3n2)cc1 | -7.6% (inactive)
38 | CCCCNC(=O)C1CCCN1C(=O)Nc1cccc(OC)c1 (stereo unspecified) | -7.7% (inactive)
39 | CC(C)(C)OC(=O)N[C@@H](Cc1ccccc1)c1nnc(S(=O)(=O)Cc2cccc(F)c2)o1 | -21.9% (inactive)
40 | CC(OC(=O)C1CC=CCC1C(N)=O)C(Cl)=C(Cl)Cl (stereo unspecified) | -9.4% (inactive)
41 | Cc1nnc(C)n1/N=C/c1cc(Br)ccc1O | -18.8% (inactive)
42 | COc1ccc(-n2c(SCCC#N)nnc2-c2cc(Cl)ccc2OC)cc1Cl | 54.3% (active)

Row | Compound | cytotoxicity
43 | COc1ccc(CNC(=O)c2cc(-c3ccco3)on2)cc1 | -5.9% (inactive)
44 | N#CC(C(=O)NCc1ccccc1)c1nc2ccccc2nc1N1CCCC1 (stereo unspecified) | 8.4% (inactive)
45 | COc1ccc(C2C3=C(CC(c4ccco4)CC3=O)Nc3ccccc3N2C(C)=O)cc1 (stereo unspecified) | -5.9% (inactive)
46 | Cn1c(-c2cc(Br)ccc2O)n[nH]c1=S | 0.6% (inactive)
47 | Cn1c(=O)c(=O)n(C)c2cc(S(=O)(=O)N3CCN(c4cccc(C(F)(F)F)c4)CC3)ccc21 | 80.1% (active)
48 | CCC(C)[C@H](NC(=O)NCc1cccs1)C(=O)OC (stereo partly specified) | 7.9% (inactive)
49 | CCN1CCN(c2ncc(C(=O)Nc3ccccc3C(=O)OC)c3ccccc23)CC1 | 40.3% (inactive)
50 | COc1ccccc1N1CCN(C(=O)c2nn(-c3ccccc3OC)c(=O)c3ccccc23)CC1 | 4.9% (inactive)
51 | CCOc1ccc2nc(C(C)O)[nH]c2c1 (stereo unspecified) | 5.3% (inactive)
52 | Cc1ccnc(N(C(=O)c2cccs2)C(=O)c2cccs2)c1 | -0.7% (inactive)
53 | O=C1Nc2ccccc2C12OCC(COc1ccc(Cl)cc1)O2 (stereo unspecified) | 36.3% (inactive)
54 | CCN(CC)CCNC(=O)c1cc2c(=O)n(C)c3ccccc3c2n1C | -20% (inactive)
55 | CC(=O)Nc1ccc(S(=O)(=O)c2ccc(N)cc2)cc1 | -14.7% (inactive)
56 | Cc1cccc(Cn2c(SCCN3CCCCC3)nc3c2c(=O)[nH]c(=O)n3C)c1 | -3.8% (inactive)
57 | O=C1c2cccnc2C(O)N1Cc1cccs1 (stereo unspecified) | -24.1% (inactive)
58 | CCCCn1c(SCC(=O)Nc2cc(C)on2)nc2ccccc2c1=O | -8.1% (inactive)
59 | OC[C@H]1O[C@@H](n2cnc3c(NC4CCCC4)ncnc32)[C@H](O)[C@@H]1O | 3.7% (inactive)
60 | CC1(C)Cc2c(c(N3CCCC3)nc3sc4c(N5CCN(CCO)CC5)ncnc4c23)CO1 | 67.8% (active)
61 | COc1ccc(OC)c(Nc2cc(-c3ccccc3)nc(N)n2)c1 | 57.6% (active)
